Compound activity (PubChem)
This is a sample that favours compounds with a hit; in the whole collection about 18% have one here.
RORg inh: inhibitors of mouse ROR gamma transcriptional activity; Potency, µM (series often up to 53.6 µM), without a hit: top-dose activity change, negative = inhibition, usual class: inhibitors; Drosophila S2 Gal4-RORgamma UAS-luciferase reporter, 20 h; P51450; 5.4% of 310,000 active; note: potency is the fitted concentration of half-maximal effect; nearly all actives have a fitted effect of over 60% in size
Target sequence (P51450 whole entry, looked up, the tested form may be a part): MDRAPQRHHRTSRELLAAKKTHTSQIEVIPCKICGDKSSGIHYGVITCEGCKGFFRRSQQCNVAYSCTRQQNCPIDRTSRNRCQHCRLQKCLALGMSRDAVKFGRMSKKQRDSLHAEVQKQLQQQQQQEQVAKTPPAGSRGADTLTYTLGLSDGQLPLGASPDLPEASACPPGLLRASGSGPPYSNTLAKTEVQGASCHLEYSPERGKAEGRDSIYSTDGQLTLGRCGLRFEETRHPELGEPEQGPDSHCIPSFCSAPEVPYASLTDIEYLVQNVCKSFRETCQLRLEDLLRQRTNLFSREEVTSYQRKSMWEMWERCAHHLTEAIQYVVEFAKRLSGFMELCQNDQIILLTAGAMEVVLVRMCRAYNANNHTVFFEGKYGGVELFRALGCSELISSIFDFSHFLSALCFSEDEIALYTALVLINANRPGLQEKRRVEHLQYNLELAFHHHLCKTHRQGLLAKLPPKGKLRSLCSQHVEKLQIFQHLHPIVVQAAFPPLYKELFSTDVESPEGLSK
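Drosophila S2 cells stably expressing Gal4-DBD/mouse RORγ fusion under metallothionein promoter plus UAS-luciferase; compound 1 h, then 700 uM CuSO4 induction for 20 h at ambient temperature; inhibition read as reduced luminescence.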
LDHA block: blocks human lactate dehydrogenase A. activity change, % (values are at about 110 or 230 µM). 0.15% of 480,000 active. AID 1347041. P00338. purified LDHA, NADH/diaphorase-resazurin fluorescence; active compounds read low; in the data active = activity change below about -30%; inconclusive = mostly about -25% to -30%;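 note: plate controls were DMSO wells for no effect and wells without enzyme for full effect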
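LDH5 2 nM; NADH 0.06 mM, pyruvate 0.2 mM; 200 mM Tris pH 7.4, EDTA, Tween-20; 5 min RT. Detection: diaphorase 0.133 mg/mL + resazurin 37 µM, fluorescence ex540/em590 at 0 and 20 min; normalized to enzyme-free and DMSO wells.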
DT40 TDP1 CPT: DT40-hTDP1 cell growth loss with CPT; chicken DT40 Tdp1-/-;hTDP1 cells + 20 nM CPT, ATP luminescence, 48 h; Potency, µM (series often up to 46.2 µM), for inactives: at the highest dose activity change, negative = growth inhibition, most hits filed as inhibitors; 12% of 420,000 active; AID 686979; note: potency is the fitted concentration of half-maximal effect; nearly all actives have a fitted effect of over 55% in size
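Cell growth measured by CellTiter-Glo luminescence after a minimum 48 h, 37 C compound exposure with 20 nM CPT in Tdp1-knockout DT40 cells stably expressing hTDP1, seeded 400/well; qHTS titration format.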
IL1B secr inh: inhibitors of inflammasome signaling (IL-1 beta secretion); THP-1 LPS/ATP IL-1B secretion, AlphaLISA, 16 h; active compounds read low; activity change, % at 57.5 µM; 4.7% of 360,000 active; in the data active = activity change below about -50%; inconclusive = mostly about -30% to -49%
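THP-1 cells pretreated 1 hr with compounds (up to 57.5 uM final), then stimulated with LPS (250 ng/mL final) plus ATP (1.25 mM final); secreted IL-1B measured by AlphaLISA after 16 hr, decreased signal indicating inhibition.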
VP16 counter: inhibits Gal4-VP16 luciferase reporter, ROR gamma counter-screen; Drosophila S2 Gal4-VP16 UAS-luciferase, luminescence, 20 h; 3.5% of 310,000 active; Potency, µM (series often up to 53.6 µM), for inactives: at the top dose activity, negative = inhibition, actives largely listed as inhibitors;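 note: Gal4-VP16 expression switched on by copper sulfate through the metallothionein promoter; potency is the fitted concentration of half-maximal effect; nearly all actives have a fitted effect of over 50% in size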
TDP1 cell noCPT: qHTS for Inhibitors of human tyrosyl-DNA phosphodiesterase 1 (TDP1): qHTS in cells in absence of CPT; DT40 Tdp1-/- hTDP1 cells, no CPT, ATP luminescence, 48 h; Potency, µM (doses to about 46.2 µM), inactives show at the highest dose activity change, negative = growth inhibition, hits mostly inhibitors; 15% of 420,000 active; AID 686978, 2013; note: potency is the fitted concentration of half-maximal effect; nearly all actives have a fitted effect of over 55% in size
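Stably hTDP1-transfected Tdp1-null chicken DT40 cells were treated with library compounds minus camptothecin and grown for at least 48 hr at 37 °C, after which cellular ATP was quantified by luminescence.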
* marks the source's active call; other numbers are inactive results; i = inactive; ? = inconclusive; / = no result shown. Unless noted, calls come from the whole dose curve; as a rule, active = well fitted curve in the direction sought with a large enough effect; inconclusive = small, poorly fitted or top-dose-only effect, or another doubt; inactive = no such curve, though single readings can be large; an effect the other way counts as inactive or inconclusive. Unless noted, % is set by controls: 0 for no effect and ±100 for the full control effect.

SMILES	RORg inh	LDHA block	DT40 TDP1 CPT	IL1B secr inh	VP16 counter	TDP1 cell noCPT
Nc1nc(CCl)nc(Nc2cccc3ccccc23)n1	11.2µM*	-4.0	?	-99.9*	10µM*	3.26µM*
Cc1ccc(/C=N\NC(=O)C2CN(S(=O)(=O)c3ccccc3)CCN2S(=O)(=O)c2ccccc2)cc1 (stereo not drawn)	18.3%	-8.4	?	-4.5	8.3%	18.4µM*
Cc1cccc(Sc2c([N+](=O)[O-])ncn2C)c1	-16.1%	-6.2	?	-20.4	?	23.1µM*
Cc1cc(C)cc(NS(=O)(=O)c2ccc(-c3cnc(C4CC4)o3)cc2)c1	?	0.8	0.82µM*	24.5	?	0.82µM*
O=c1c2ccccc2nc2c3ccccc3c3nncn3n12	-29.0%	-13.5	7.31µM*	-7.7	-8.7%	5.17µM*
COc1ccc2cc(C(=O)Nc3ccc(N(C)C)c(C)c3)c(C)nc2c1	/	-3.6	/	/	/	/
Cc1oc(-c2ccccc2)nc1C(=O)OCC(=O)NC(=O)NC1CCCC1	/	-0.8	/	/	/	/
O=C(NC(=S)N1CCCCC1c1cccnc1)c1ccc(F)cc1 (stereo not drawn)	0.891µM*	-11.7	-2.2%	-2.7	2.51µM*	12.9%
COc1ccc(CC2(CO)CCN(Cc3cccc4nccnc34)CC2)cc1	21.1%	-9.2	2.5%	-14.3	14.7%	-28.2%
COc1ccc(-n2cc(-c3ccc4c(c3)OCO4)n(CC(=O)Nc3cccc(C)c3)c2=O)cc1	/	5.4	23.1µM*	/	/	?
COc1ccc(C(C)NC(=S)NCc2ccc(F)cc2)cc1OC (stereo not drawn)	12.6µM*	-4.4	-8.8%	i	?	?
CCOC(=O)c1c(C)[nH]c(C)c1C(=O)CSc1nc2ccccc2[nH]1	21.2%	2.8	-72.6%	-2.0	-8.4%	-74.2%
COc1cc(/C=C2\C(=O)ON=C2c2ccccc2)cc(OC)c1OC	-3.3%	-35.5*	?	-116.7*	1.3%	16.4µM*
C=CCc1ccc(OCCCN2CCCC(C)C2)c(OC)c1 (stereo not drawn)	-10.9%	-7.7	-5.0%	8.1	-3.3%	?
COc1cccc(NC(=O)c2ccccc2OCC(=O)Nc2ccc(Br)cc2)c1	/	0.2	?	/	/	?
COc1ccc2c(CN3CCN(c4ccccc4)CC3)cc(=O)oc2c1	/	-5.5	/	/	/	/
COc1cccc(NC(=O)C2CCN(c3nn4cc(-c5ccc(F)cc5)nc4s3)CC2)c1	/	-4.7	13µM*	/	/	?
Cc1ccc(S(=O)(=O)N2CCN(C(=O)COC(=O)CCOc3ccc(C(C)(C)C)cc3)CC2)cc1	/	-0.1	11.6µM*	-14.6	/	10.3µM*
